Drawing on PubChem BioAssay AID1362 (SRMLSC, 2008), this text covers inhibition for 45 compounds.

Hit rate of the full screen: of about 190,000 compounds, about 4,000 (2.1%) were called active. No stated cut-off is given here; in the data, active means inhibition above about 58%; inactive means the rest, inconclusive results apart; tested in S. cerevisiae. This excerpt belongs to a sample that is enriched for actives.

This assay in a line: growth inhibition of WT strain, primary screen, mitochondrial fusion inhibitor project, WT and mutant strains, chemical genetic (AID 1362). Particulars: mitochondrial fusion phenotypic screen, at 10 µM.
The mark [1] stands for this setting: WT strain, growth inhibition, stronger effect = higher value.

Turning to `O=C(c1ccc(-c2ccccc2)cc1)C1CCCN(C(=O)c2cncs2)C1` (stereo not given), the inhibition (usually the change of the read-out against control, counted positive when it falls) under setting [1] was -57.9% (inactive) and the inhibition (mutant strain inhibition) is 9.01%.
For `C/C(=N\NC(=S)NCc1ccccc1)c1ccc(Cl)cc1` the same measures were 31.1% (inactive) and 21.1%.
In the same order, the values of `S=C(NCc1ccc(Cl)cc1)NC1CCCCC1` are 68% (active) and 50.3%.
In the same order, the values of `Cc1cccc(-n2cc(CN3CCN(C(=O)c4ncn[nH]4)CC3)c(-c3cccc(F)c3)n2)c1` are 10.2% (inactive) and -17.8%.
As for `CCC(C)(C)NC(=O)/C=C/c1cc(OC)c(OC)c(S(=O)(=O)N2CCc3ccccc32)c1`, the inhibition reads like this: under setting [1], 7.15% (inactive); (mutant strain inhibition) 8.01%.
For the compound `CS(=O)(=O)N(CC(=O)N1CCN(Cc2ccc3c(c2)OCO3)CC1)c1ccc2c(c1)OCO2`, the inhibition is, setting by setting: under setting [1], -12% (inactive); (mutant strain inhibition) -4.62%.
Turning to `O=C(C1CCN(C2CCN(Cc3cccc4c3OCO4)CC2)CC1)N1CCOCC1`, the inhibition under setting [1] was 5.02% (inactive) and the inhibition (mutant strain inhibition) is 2.36%.
For `COCCNC(=O)c1ccc(-n2c(SCc3cccnc3)nc3ccccc3c2=O)cc1`, the inhibition reads like this: under setting [1], -8.55% (inactive); (mutant strain inhibition) -7.82%.
Regarding `Cc1cc(C)nc(NS(=O)(=O)c2ccc(N/C=C\C(=O)c3cccs3)cc2)n1`, the inhibition is -2.27% (inactive) under setting [1] and 7.04% (mutant strain inhibition).
Consider `CCn1nccc1C(=O)Nc1ccc(S(=O)(=O)NC23CC4CC(CC(C4)C2)C3)cc1`, for which the inhibition runs as follows: under setting [1], 64% (active); (mutant strain inhibition) -11.7%.
For `CC1CCN(C(=S)c2cccc(O)c2)CC1` the same measures were -7.57% (inactive) and 21.7%.
On to `CCn1c(N)c(Br)c(=O)[nH]c1=O`, for which the inhibition is, setting by setting: under setting [1], -1.38% (inactive); (mutant strain inhibition) 6.81%.
As to `Cc1cccc(/C=N/NC(=O)CNc2cccc3ccccc23)n1`, the inhibition by setting is: under setting [1], 18.4% (inactive); (mutant strain inhibition) 3.37%.
In the same order, the values of `COc1ccc(-n2cc(CN(C)Cc3n[nH]c(=O)[nH]3)c(-c3cccc(F)c3)n2)cc1` are 7.75% (inactive) and 8.93%.
For `CCCN(CCC)c1ccc(C(O)c2nnc(-c3ccccc3)o2)cc1` (stereo not given) the same measures were 76.5% (active) and 31.6%.
On to `Cc1c(C(=O)N2CCCc3ccccc32)sc2nc(-c3ccccc3)cn12`, for which the inhibition under setting [1] is 9.55% (inactive) and the inhibition (mutant strain inhibition) was 9.04%.
`CC(=O)N/N=C(\C)c1ccc(Br)cc1Br`: the inhibition runs as follows: under setting [1], 13.2% (inactive); (mutant strain inhibition) 10.1%.
As for `Cc1cc(C#N)c(SCC(N)=O)nc1-c1ccc(F)cc1`, the inhibition under setting [1] is -8.84% (inactive) and the inhibition (mutant strain inhibition) came to 0.95%.
In the same order, the values of `COc1ccc(/C=C/C(=O)N2CCCC2)cc1OC` are -13.6% (inactive) and -0.71%.
Turning to `CCC(=O)c1ccc(N2CCN(C(=O)c3cc([N+](=O)[O-])ccc3F)CC2)c(F)c1`, the inhibition by setting is: under setting [1], 10.4% (inactive); (mutant strain inhibition) 5.39%.
Regarding `N#Cc1cccc(Nc2c3c(nc4ccccc24)CCCC3)c1`, the inhibition reads like this: under setting [1], -0.59% (inactive); (mutant strain inhibition) 6.35%.
Consider `CC(C)c1ccc(N2CCN(C(=O)c3ccccc3NC(=O)/C=C(\C(=O)O)c3ccccc3)CC2)cc1`, for which the inhibition by setting is: under setting [1], 71% (active); (mutant strain inhibition) 37.8%.
Turning to `Clc1ccccc1SCc1nc2ccccc2[nH]1`, the inhibition is 39.4% (inactive) under setting [1] and 35.4% (mutant strain inhibition).
With `Cc1[nH]n(-c2cccc(Cl)c2)c(=O)c1/C=N/n1c(C)nc2ccccc2c1=O`, the inhibition runs as follows: under setting [1], -0.49% (inactive); (mutant strain inhibition) -9.97%.
For `CCN(CC)C(=O)Oc1ccc(OC(=O)N(CC)CC)cc1` the same measures were -3.56% (inactive) and 8.46%.
As to `Cc1ccc(COc2ccc(C(=O)NN)cc2)cc1`, the inhibition by setting is: under setting [1], 18.5% (inactive); (mutant strain inhibition) 22.2%.
For the compound `Cc1c(CN2CCC(CO)(CCOc3ccccc3)CC2)[nH]c2ccc(Cl)cc12`, the inhibition was 94.7% (active) under setting [1] and 93.1% (mutant strain inhibition).
In the same order, the values of `S=c1[nH]nc(COc2ccccc2)n1-c1ccccc1` are -7.14% (inactive) and -7.05%.
On to `O=[N+]([O-])c1ccccc1NCc1ccc(Cl)cc1`, for which the inhibition reads like this: under setting [1], 21.2% (inactive); (mutant strain inhibition) 13.9%.
Consider `Cc1ccccc1C(=O)OC1OC(=O)C(Cl)=C1Nc1ccccc1` (stereo not given), for which the inhibition under setting [1] was 31% (inactive) and the inhibition (mutant strain inhibition) stood at 3.24%.
Regarding `COc1ccccc1N1CCN(/N=C\C(Br)=C\c2ccccc2)CC1`, the inhibition is 15.4% (inactive) under setting [1] and 14.3% (mutant strain inhibition).
For `O=c1c2ccccc2[nH]c(=S)n1CCN1CCC(=C(c2ccc(F)cc2)c2ccc(F)cc2)CC1` the same measures were 77.9% (active) and 62.2%.
For `CC(NCc1nc2ccccc2n1C)C12CC3CC(CC(C3)C1)C2` (stereo not given), the inhibition runs as follows: under setting [1], 30.5% (inactive); (mutant strain inhibition) 16.6%.
In the same order, the values of `CCCCn1c(=S)[nH]c2ccccc2c1=O` are 4.59% (inactive) and 8.61%.
Regarding `CCOc1cccc(OCCCOc2cccc3cccnc23)c1`, the inhibition under setting [1] is 60.8% (active) and the inhibition (mutant strain inhibition) was 26%.
Take `CC(C)C(=O)NCc1cc(-c2ccc(Cl)cc2)no1`: the inhibition is 1.64% (inactive) under setting [1] and -1.57% (mutant strain inhibition).
Consider `Cc1nn(-c2ccc([N+](=O)[O-])cc2)c(N)c1-c1ccccc1`, for which the inhibition reads like this: under setting [1], 6.29% (inactive); (mutant strain inhibition) -26%.
In the same order, the values of `O=C(Nc1ccccc1)c1nnsc1S(=O)(=O)c1ccc(Cl)cc1` are 98.5% (active) and 97.8%.
Turning to `CCOc1ccc(/C=C(/NC(=O)c2ccccc2)C(=O)NCCC(=O)O)cc1`, the inhibition under setting [1] was -9.33% (inactive) and the inhibition (mutant strain inhibition) is 4.17%.
Turning to `CSCc1cc(N(C)C)nc(SCc2ccc(Cl)cc2Cl)n1`, the inhibition was 59.7% (active) under setting [1] and 52.5% (mutant strain inhibition).
In the same order, the values of `c1ccc2c(c1)OCC(c1nn3cnnc3s1)O2` (stereo not given) are 15.5% (inactive) and 14.4%.
Regarding `COC(=O)N/N=C/c1cn(CCCOc2ccc(C)cc2)c2ccccc12`, the inhibition is 2.1% (inactive) under setting [1] and -14.3% (mutant strain inhibition).
Consider `CC(C)Oc1ccc(CCc2nnc(SCC(=O)O)n2-c2ccccc2)cc1`, for which the inhibition under setting [1] was -10.3% (inactive) and the inhibition (mutant strain inhibition) was 10.7%.
For `CCN1CCN(C(C(=O)NC2CCCC2)c2cc3c(cc2[N+](=O)[O-])OCO3)CC1` (stereo not given) the same measures were 2.26% (inactive) and -2.37%.
In the case of `CCOc1cc(/C=N/O)cc(Br)c1OC`, the inhibition under setting [1] is -2.36% (inactive) and the inhibition (mutant strain inhibition) was -20.3%.
